Our source for the INHIBITION values is ChEMBL document CHEMBL4513216, “Probing the Open Global Health Chemical Diversity Library for Multistage-Active Starting Points for Next-Generation Antimalarials” (ACS Infect Dis, 2020).

Hit rate of the full screen: of about 69,000 compounds, about 8,600 (12%) showed an effect of 50% or more. This is one part of a sample in which strong results are shown more often than they occur.

This assay concerns Plasmodium berghei. The assay is described as follows: Screen against P. berghei liver stage (PbLuc), transformed with Luciferase, at 10uM. The assay is classed as functional, HepG2. The following applies: tested at 10 uM.
Consider `CCN1CC2(CC1=O)CN(C(C)=O)CCN(S(C)(=O)=O)C2` (stereo not drawn), for which the INHIBITION stood at 26%. In the case of `CCN1CCN(C)C2(CCN(C(=O)CC(F)(F)F)CC2)C1=O` it was 71.3%; in that of `CC(C)[C@H]1CN(CCCO)C[C@@H]1NC(=O)CCC(F)(F)F`, 20.2%. In the case of `COCCC(=O)N1CCCC(CCc2ccc(F)c(F)c2)C1` (stereo not drawn) it was 4.97%; in that of `Cc1c(Cl)c(C(=O)NN2CCOCC2)nn1C`, 55.7%; in that of `O=C(COCc1ccccc1Cl)N1CCN(c2ccc(Br)cn2)CC1`, 60.3%. On to `COc1ncc(C2(O)CCN(Cc3c(F)cccc3F)CC2)c(OC)n1`, for which the INHIBITION was 53%.

For the compound `CN(Cc1cncnc1)[C@@H]1CN(C(=O)C2CC2)[C@@H]2CCCO[C@H]12`, the INHIBITION came to -7.7%.

For the compound `Cc1ccc(NC2(C(=O)NCCCN)CCCC2)cc1`, the INHIBITION is reported as 53.2%. In the case of `CC(NC(=O)NCCc1ccc(Cl)s1)c1ccccn1` (stereo not drawn) it was -12.1%; in that of `CCS(=O)(=O)N(C)C1CCN(C(=O)c2cccc(Cl)c2)CC1`, 61.8%; in that of `COCc1noc(-c2ccc(N(C)Cc3cc(C)no3)nc2)n1`, 33.5%. In the case of `O=C(CN1CCOC(Cn2cncn2)C1)NCc1cccs1` (stereo not drawn) it was 34.05%.

Take `Cn1cc(N2C[C@@H]3CN(Cc4ccoc4)C[C@@H]3C2=O)cn1`: the INHIBITION is on record as -75%. In the case of `OC(COCc1cccs1)Cn1cc(Cl)cn1` (stereo not drawn) it was 75.2%; in that of `CN(Cc1cccnc1)C(=O)NC1CCN(Cc2ccccn2)CC1`, 16.8%. In the case of `CC(NC(=O)NC1CC1)c1nc(-c2ccccc2)cs1` (stereo not drawn) it was 11.5%.

In the case of `Cn1cnc2c1CCN(Cc1c(Cl)ccc3cccnc13)C2`, the INHIBITION was found to be -20.8%. In the case of `O=C(c1cccs1)N1CCc2c(nc(N3CCCCC3)[nH]c2=O)C1` it was 37.6%; in that of `Cc1cnc(N2CCc3onc(COc4cccnc4)c3C2)nc1`, 32.1%; in that of `COc1cccc(CN(C)c2ncc(C(N)=O)cc2Cl)c1`, 26.9%. In the case of `O=C1NC2(CCN(Cc3ccsc3)CC2)CC1c1ccncc1` (stereo not drawn) it was 12.6%. Turning to `Cc1cc(CN2CCCCC2Cn2cncn2)no1` (stereo not drawn), the INHIBITION was found to be 20.8%. In the case of `CNC(=O)CN1CCN(C(=O)c2ccn(C)c(=O)c2)CC1` it was -7.31%; in that of `CN(C)C(=O)c1cn[nH]c1C1CCCN1Cc1cncn1C` (stereo not drawn), -11.3%; in that of `Cc1ccc(-n2cc(C(=O)NCC(C)Cn3cccn3)nn2)cc1` (stereo not drawn), 27.6%. In the case of `CN1CCCC1c1ccc(C(=O)Nc2c3c(nn2C)CCC3)s1` (stereo not drawn) it was 56%; in that of `Cc1noc(C)c1CN1C[C@@H]2COC[C@@H](CC(=O)N3CCCO3)[C@@H]2C1`, -0.388%. In the case of `CC(C)c1n[nH]c(C2CN(CCCS(C)(=O)=O)CCO2)n1` (stereo not drawn) it was 0.914%.

As for `CC(=O)Nc1ccc(CN2CCCC(c3cc4ncccc4[nH]3)C2)cc1` (stereo not drawn), the INHIBITION was 50.95%. Take `COc1ccc(CN2CCC3(CCN(c4cccnc4)C3=O)C2)cc1` (stereo not drawn): the INHIBITION was determined as 8.67%.

As for `Cc1nc(CN2C[C@@H]3CN(C(=O)c4ccnnc4)C[C@@H]3C2=O)cs1`, the INHIBITION is 13.6%. As for `CCOCC1CN(C(=O)Cc2ccccn2)Cc2cnn(CC)c21` (stereo not drawn), the INHIBITION was determined as 54.4%. For `c1csc(CN2CCC3(CCCN3CC3CC3)CC2)n1`, the INHIBITION was found to be 33%. In the case of `CCc1cc(NCCCNS(C)(=O)=O)nc(-c2ccccn2)n1` it was 12.4%; in that of `Cc1cccc(-c2noc(CN3CCC(c4ccn[nH]4)CC3)n2)c1`, -39.6%. On to `CNC(=O)CN(C(=O)c1ccccc1)[C@H]1C[C@H]2CCOC[C@H]2C1`, for which the INHIBITION came out at 8.61%. In the case of `Cc1ccc(S(C)(=O)=O)cc1C(=O)N1CCCC(n2cncn2)C1` (stereo not drawn) it was -12.1%. In the case of `O=C1CC2(CCN(Cc3ccc(C(F)(F)F)nc3)CC2)CN1` it was 16.43%; in that of `COc1ccc(C2=CCN(C(=O)CN(C)CC(C)C#N)CC2)cc1` (stereo not drawn), 46.5%; in that of `COCCCNC(=O)Cc1nc(-c2ccncc2)n[nH]1`, 77.7%.

With `OC(CN1CCN(Cc2nc(C3CC3)no2)CC1)c1ccccc1` (stereo not drawn), the INHIBITION is on record as -45.9%. In the case of `COc1cc(CNCc2ccc(NC(=O)NC(C)C)cc2)cc(OC)c1` it was 60%; in that of `O=C1CCCCN1CCc1nc(C2(c3ccc(F)cc3)CCOC2)no1` (stereo not drawn), -15.5%; in that of `CCN(CC)c1ccc(C2c3c(n[nH]c3C)N=C3COC(=O)C32)cc1` (stereo not drawn), 68.1%. In the case of `NC(=O)CC1CCN(C(=O)NCCc2ccc(Cl)s2)CC1` it was -17.6%. Regarding `COCCN(C)Cc1ccc(OC)c(OC(F)F)c1`, the INHIBITION worked out at 26.8%. In the case of `CCS(=O)(=O)Cc1csc(-c2ccc(S(C)(=O)=O)cc2)n1` it was 3.4%; in that of `CC(=O)c1ccc(NC(=O)N(CCN(C)C)Cc2ccc(C)s2)cc1`, 26.6%. In the case of `CN(Cc1cnccn1)C(=O)[C@@]12CNC[C@@H]1CN(Cc1ccccc1)C2` it was -22.3%; in that of `CC1CN(CC(=O)Nc2ccncc2)CCN1Cc1nccn1C` (stereo not drawn), 8.9%. As to `CC(=O)N1CCN(C(=O)NCc2cccnc2OC(C)C)CC1`, the INHIBITION worked out at 48.2%. In the case of `CC(C(=O)NN1CCOCC1)n1nc(C(F)(F)F)c(Cl)c1C1CC1` (stereo not drawn) it was 74.1%; in that of `CN(C)c1ncc(C(=O)N2C[C@H]3CC(Oc4ccccc4)C[C@H]3C2)cn1` (stereo partly drawn), 2.35%; in that of `O=C([C@H]1CCCN1)N1CC2(CCNCC2)c2cc(Cl)ccc21`, 58.3%. In the case of `CN(Cc1ccccc1)CC(O)Cn1cnc2c(Cl)cc(Cl)cc2c1=O` (stereo not drawn) it was 27.433%; in that of `Cc1cc(C(=O)N2CCCC3(CN(C)C(=O)O3)C2)c2ccc(F)cc2n1` (stereo not drawn), 37.7%. `COc1cccc(CC(=O)NCC(Cc2ccc(F)cc2)C(N)=O)c1` (stereo not drawn): the INHIBITION was 8.99%. In the case of `OCCC1CN(c2ncnc3[nH]cnc23)CCN1Cc1ccccc1` (stereo not drawn) it was 62.4%. In the case of `c1ccc(CN2CCN(c3ccc4nncn4n3)CC2)nc1` it was 7.67%; in that of `COc1ccc(C(C)N(C)Cc2c(C3CC3)[nH]c3ncccc23)cc1` (stereo not drawn), 44.8%; in that of `CSc1nc2cc(C)n(CC(=O)NC(C)C)c2c(=O)n1CC(C)C`, 43.9%.

Turning to `Cn1ccc(C(=O)N2CCc3[nH]nc(Nc4ccccc4)c3C2)n1`, the INHIBITION stood at 17.04%. In the case of `CC(=O)N1CCn2cc(CNC(=O)c3cccn3C)nc2C1` it was 38.1%; in that of `CNCCc1nc2cc(Cl)ccc2[nH]1`, 31.9%.

Regarding `O=C(NC1CCCc2nc(N3CCOCC3)ncc21)C1CCCC1` (stereo not drawn), the INHIBITION worked out at -5.71%.

Turning to `Cn1ccnc1CN1CCC(c2nc3ccccc3n2C)CC1`, the INHIBITION is on record as 39.3%.

With `Cc1nc(N2CCC(C(O)c3nccn3C)CC2)c2c(C)noc2n1` (stereo not drawn), the INHIBITION was determined as 52.2%. In the case of `C[C@H]1CN(C(=O)c2cscn2)C[C@@]12CCN(c1ccsc1)C2=O` it was 47.4%; in that of `CCNC(=O)[C@@H]1CCCN1[C@@H](C(=O)NC)c1ccccc1`, -1.12%; in that of `CCc1ccc(C2COCCN2C(=O)NCc2cccc(C#N)c2)o1` (stereo not drawn), -92.8%.

For `COC1C[C@@H]2CN(C(=O)c3cc4cccc(F)c4[nH]3)C[C@@H]2C1` (stereo partly drawn), the INHIBITION is recorded as -14.379%. In the case of `CCCN1CCC(CNC(=O)C2(c3cc(C)cc(C)c3)CCC2)C1` (stereo not drawn) it was 25.1%; in that of `Cc1cc(C)n(C2CCCN(C(=O)c3cccc(F)c3F)C2)n1` (stereo not drawn), 33%. In the case of `COc1cc(CNCc2ccnc(N3CCOCC3)c2)cc(Cl)c1OC` it was 40.3%. In the case of `O=C(CCn1ccnc1)N1CC[C@H](Oc2ccc(F)cc2)[C@@H](O)CC1` it was 32.05%; in that of `CCc1nc(CN2CCN(C(=O)Cc3c(C)noc3C)CC2)cs1`, 50.4%; in that of `COc1ccc(OC)c(C(=O)N2CCCCC2Cn2cccn2)c1` (stereo not drawn), 14.4%.

Regarding `CCCNC(=O)NC(=O)CN1CCN(Cc2nccn2CC)CC1`, the INHIBITION is reported as 5.308%.

With `CCc1nc(CN2CCCN(C(=O)c3ccnc(C)n3)CC2)cs1`, the INHIBITION was 25.5%.

As to `CN1CC(C(=O)NCCOc2ccc3c(c2)OCO3)CC1=O` (stereo not drawn), the INHIBITION is given as 16.9%. In the case of `CCn1cnnc1CNC(=O)N1CCOC(c2ccc(Cl)cc2)C1` (stereo not drawn) it was 27.5%.

As for `Cc1ccccc1COCCOCn1c(C)cc(=O)[nH]c1=O`, the INHIBITION is recorded as 51.3%. In the case of `COc1ccccc1OCCCN1CC=C(c2cnn(C)c2)CC1` it was 30.1%; in that of `CCc1noc(CNc2ccc(F)cc2OCC2CC2)n1`, -29.9%. In the case of `Cn1ccnc1CN1CCC2(COCCN(S(=O)(=O)C3CC3)C2)C1` (stereo not drawn) it was 64.3%; in that of `CCCc1cc(=O)[nH]c(-c2ccccc2CN(C)CCn2cccn2)n1`, 16.1%. Take `COC1CCCOC12CCN(C(=O)NCCc1cccs1)CC2` (stereo not drawn): the INHIBITION is given as -142%.

With `O=C(c1cnccn1)N1CC[C@@H]2CO[C@@H](CN3CCCC3)[C@@H]2C1`, the INHIBITION is 37.8%.

Take `O=S(=O)(NCc1ccc(S(=O)(=O)N2CCCC2)s1)c1ccc(Cl)c(Cl)c1`: the INHIBITION is 40.6%. In the case of `c1cnn(CC2CCCCN2c2ncnc3ccsc23)c1` (stereo not drawn) it was 14.75%.

Turning to `CC(=O)NCCNC(=O)CNC1CCCN(c2ccc(C)nn2)C1` (stereo not drawn), the INHIBITION was 47%. In the case of `Cc1ccc(N2CCC3(CCN(C(=O)c4ccoc4)CC3)CC2)nn1` it was -0.27%; in that of `CN(C)C(=O)N1CCc2c(nnn2C)C1COCC1CC1` (stereo not drawn), 12.7%; in that of `N[C@@H]1CC[C@H](C(=O)NCc2ccc3nonc3c2)C1`, 0%.

Turning to `CC(C)CCNC(=O)C1CCCN1C(=O)Nc1cccc(F)c1` (stereo not drawn), the INHIBITION amounted to -11.4%.

As for `O=C1CC(c2ccncc2)C2(CCN(C(=O)c3ccnnc3)CC2)N1` (stereo not drawn), the INHIBITION is recorded as 41.6%.

Take `CC(C)(C)c1n[nH]c(C2CN(C(=O)c3cc(C4CC4)on3)CCO2)n1` (stereo not drawn): the INHIBITION is given as 35.5%. In the case of `COc1ncccc1C(=O)N1CC[C@]2(C[C@@H](Oc3cccnc3)CO2)C1` it was 6.66%; in that of `Cc1nsc(C(=O)NCCc2ccccc2)n1`, -67.9%; in that of `COCC1CN(Cc2ccncc2)Cc2nn(CC3CC3)cc21` (stereo not drawn), 29.9%. In the case of `Cc1cc(-c2nn(C)c(Cl)c2CN2CCC3(CC2)[C@H](O)C[C@@H]3O)no1`, the INHIBITION is given as 50.3%. In the case of `Cc1nc2n(n1)CC(NCCC(=O)Nc1cc(C)on1)CC2` (stereo not drawn) it was -3.2%; in that of `O=C(C[S+]([O-])Cc1ccc(F)cc1Cl)NC1CCCC1` (stereo not drawn), 66.7%; in that of `CCS(=O)(=O)NC[C@]12COC[C@H]1CN(CCc1ccccc1)C2`, -58.7%. As to `O=C(c1cccnc1)N1CCCC(c2ccnc3nccn23)C1` (stereo not drawn), the INHIBITION was 9.3875%.

On to `Cc1ccc(-c2nc(C(=O)N3CCOCC3)cs2)c(C)c1`, for which the INHIBITION is -3.85%. In the case of `Cc1ccc(-c2cc(CNC(=O)N3CCC(N(C)C)CC3)on2)cc1` it was 17.4%.
